biological target: T1, GST-Aq-NF-kB (Amphimedon queenslandica, UniProt A9Y5G7 2-389); assay: protein-binding microarray (PBM); PBM: ~300 nM protein, 6 mM HEPES pH 7.8, 80 mM KCl, 0.5 mM EDTA, 0.5 mM EGTA, 6% glycerol, 35 ng/ul poly-dIdC, 1% milk, 1 h, room temperature; Ap Aiptasia and Nv Nematostella (sea anemones) / Co Capsaspora / Aq Amphimedon (sponge) / Dm Drosophila / Hu human; RHD is the Rel homology domain; high values mean tight binding; settings: dsDNA, one strand shown
T1 sequence: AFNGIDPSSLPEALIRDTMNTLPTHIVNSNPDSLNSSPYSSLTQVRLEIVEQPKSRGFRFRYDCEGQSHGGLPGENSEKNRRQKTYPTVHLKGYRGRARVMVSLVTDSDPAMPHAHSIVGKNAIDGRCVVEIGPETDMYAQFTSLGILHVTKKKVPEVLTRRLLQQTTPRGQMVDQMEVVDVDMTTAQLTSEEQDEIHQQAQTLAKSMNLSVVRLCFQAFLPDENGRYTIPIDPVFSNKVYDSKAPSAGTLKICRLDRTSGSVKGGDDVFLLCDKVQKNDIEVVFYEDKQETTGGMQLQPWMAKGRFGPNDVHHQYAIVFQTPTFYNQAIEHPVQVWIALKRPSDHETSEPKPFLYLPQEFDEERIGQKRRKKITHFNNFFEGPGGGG

Q: For “CCGATTAACATCAGGGGTTTAACTGATGTTAATCGGGTCTTGATTCGCTTGACGCTGCTG”, which binding signal is on record?
A: Its binding signal is 3.04 z-score.

Q: “CCGATTAACATCAGGGACCGCCCTGATGTTAATCGGGTCTTGATTCGCTTGACGCTGCTG” was tested. Which binding signal did it give?
A: The binding signal was 6.48 z-score.

Q: For “CCGATTAACATCAGGAACGCCCCTGATGTTAATCGGGTCTTGATTCGCTTGACGCTGCTG”, which binding signal is on record?
A: Its binding signal is 5.42 z-score.

Q: With “CCGATTAACATCAGGGGGTAACCTGATGTTAATCGGGTCTTGATTCGCTTGACGCTGCTG” as the sequence, how does the binding signal read?
A: Its binding signal is 5.48 z-score.

Q: Which binding signal does the source give for “CCGATTAACATCAGGAGTACCCCTGATGTTAATCGGGTCTTGATTCGCTTGACGCTGCTG” here?
A: Its binding signal is 4.07 z-score.

Q: How did the binding signal turn out when “CCGATTAACATCAGGGAAAATGATGATGTTAATCGGGTCTTGATTCGCTTGACGCTGCTG” was run?
A: The binding signal was 3.05 z-score.

Q: Which binding signal does the source give for “CCGATTAACATCAAGCAATTCCCTGATGTTAATCGGGTCTTGATTCGCTTGACGCTGCTG” here?
A: The binding signal was 3.57 z-score.

Q: Which binding signal does the source give for “CCGATTAACATCAGGAAATGCCCTGATGTTAATCGGGTCTTGATTCGCTTGACGCTGCTG” here?
A: The binding signal was 5.41 z-score.

Q: For “CCGATTAACATCAGGAATAACCCTGATGTTAATCGGGTCTTGATTCGCTTGACGCTGCTG”, which binding signal is on record?
A: The binding signal was 5.81 z-score.

Q: Which binding signal does the source give for “CCGATTAACATCAATGGGATTCCTGATGTTAATCGGGTCTTGATTCGCTTGACGCTGCTG” here?
A: Its binding signal is 1.65 z-score.

Q: With “CCGATTAACATCACGGTATTTCCTGATGTTAATCGGGTCTTGATTCGCTTGACGCTGCTG” as the sequence, how does the binding signal read?
A: The binding signal was 4.59 z-score.

Q: How did the binding signal turn out when “CCGATTAACATCAAATATACCCCTGATGTTAATCGGGTCTTGATTCGCTTGACGCTGCTG” was run?
A: Its binding signal is 4.15 z-score.

Q: “CCGATTAACATCACGGGAAACCCTGATGTTAATCGGGTCTTGATTCGCTTGACGCTGCTG” was tested. Which binding signal did it give?
A: Its binding signal is 5.65 z-score.

Q: With “CCGATTAACATCAGATTTCCCACTGATGTTAATCGGGTCTTGATTCGCTTGACGCTGCTG” as the sequence, how does the binding signal read?
A: The binding signal was 2.32 z-score.
